DT40 TDP1 no CPT: qHTS for Inhibitors of human tyrosyl-DNA phosphodiesterase 1 (TDP1): qHTS in cells in absence of CPT. DT40 Tdp1-/- hTDP1 cells, no CPT, ATP luminescence, 48 h. Potency, µM (titrated, usually from 46.2 µM), actives largely listed as inhibitors. 420,000 compounds, 15% hits; note: nearly all actives have a fitted effect of over 55% in size
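Luminescent ATP content (CellTiter-Glo) served as the growth readout. Knockout chicken DT40 cells expressing human TDP1 were exposed to compounds without camptothecin for a minimum 48 hr at 37 °C.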
DT40 TDP1 CPT: qHTS for Inhibitors of human tyrosyl-DNA phosphodiesterase 1 (TDP1): qHTS in cells in presence of CPT; chicken DT40 Tdp1-/-;hTDP1 cells + 20 nM CPT, ATP luminescence, 48 h; Potency, µM (series often up to 46.2 µM), hits mostly inhibitors; 420,000 compounds, 12% hits; AID 686979, 2013; note: nearly all actives have a fitted effect of over 55% in size
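Cell growth measured by CellTiter-Glo luminescence after a minimum 48 h, 37 C compound exposure with 20 nM CPT in Tdp1-knockout DT40 cells stably expressing hTDP1, seeded 400/well; qHTS titration format.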
IL1B secr inh: qHTS for Inhibitors of Inflammasome Signaling: IL-1-beta AlphaLISA Primary Screen | THP-1 LPS/ATP IL-1B secretion, AlphaLISA, 16 h; active compounds read low | activity change, % at 57.5 µM | 360,000 compounds, 4.7% hits; in the data active = activity change below about -50%; inconclusive = mostly about -30% to -49%
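THP-1 cells pretreated 1 hr with compounds (up to 57.5 uM final), then stimulated with LPS (250 ng/mL final) plus ATP (1.25 mM final); secreted IL-1B measured by AlphaLISA after 16 hr, decreased signal indicating inhibition.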
D3 ag: qHTS of D3 Dopamine Receptor Agonist: qHTS | D(3) dopamine receptor (Homo sapiens), P35462 | D3R DiscoveRx beta-arrestin cells, luminescence, 90 min | max activation, % | 410,000 compounds, 0.58% hits | AID 652048, 2013; in the data active = max activation above about 30%
Target sequence (P35462 whole entry, looked up): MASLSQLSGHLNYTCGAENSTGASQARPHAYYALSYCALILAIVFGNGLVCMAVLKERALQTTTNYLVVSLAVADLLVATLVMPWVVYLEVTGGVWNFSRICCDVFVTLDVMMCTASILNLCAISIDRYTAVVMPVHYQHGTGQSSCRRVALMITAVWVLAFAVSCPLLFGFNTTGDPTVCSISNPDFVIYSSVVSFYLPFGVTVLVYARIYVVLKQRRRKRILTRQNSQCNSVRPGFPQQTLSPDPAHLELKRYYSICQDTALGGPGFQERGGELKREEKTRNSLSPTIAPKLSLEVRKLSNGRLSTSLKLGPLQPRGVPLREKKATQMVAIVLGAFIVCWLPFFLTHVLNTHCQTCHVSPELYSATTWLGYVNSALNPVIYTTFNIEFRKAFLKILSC
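Cells at 1500/well, incubated overnight, then treated with pinned compounds (dopamine as control) for 90 min at 37 degrees C. DiscoveRx reagent added for 30 - 60 minutes at room temperature; luminescence read.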
DRD3 antagonist: qHTS of D3 Dopamine Receptor Antagonist: qHTS | D3R cells, DiscoveRx beta-arrestin luminescence, antagonist mode; active compounds read low | max response, negative = inhibition, % | 360,000 compounds, 2.5% hits; in the data active = max response below about -50%; inconclusive = no clear call, values can overlap the other calls
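Cells expressing the human receptor were seeded at 1500 cells/well, incubated overnight at 37 degrees C in 5% CO2, then exposed to library compounds with dopamine controls for 90 minutes at 37 degrees C before luminescent detection.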
ClpP mod: qHTS Assay for Activators of ClpP; ATP-dependent Clp protease proteolytic subunit (Bacillus subtilis (strain 168)), P80244; 340,000 compounds, 1.9% hits; Potency, µM (titrated, usually from 57.5 µM); AID 651965, 2013; purified B. subtilis ClpP, FRET peptide cleavage, 20 min; active = well fitted falling curve with a large enough effect; inconclusive = small, poorly fitted or top-dose-only effect; inactive = no such curve, though single readings can be large or run the other way; note: the source files actives as falling curves though it sought activators and does not explain the sign; nearly all actives have a fitted effect of over 65% in size
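FRET quenching reversal measured ClpP activation: 10 microg/mL B. subtilis ClpP at pH 8 with the FRET-FV decapeptide, read at 430 nm after 320 nm excitation. The 20-min minus 0-min signal was scaled between DMSO/no-enzyme wells and ADEP (5.8 microM final).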
Hits are given with their value; i = inactive; ? = inconclusive; nt = not tested or not shown. Most compounds without a hit are left out; they make up all but 21% or so of the library. Unless noted, calls come from the whole dose curve; as a rule, active = well fitted inhibition curve with a large enough effect; inconclusive = small, poorly fitted or top-dose-only effect; inactive = flat fitted curve, though single readings scatter.

SMILES	DT40 TDP1 no CPT	DT40 TDP1 CPT	IL1B secr inh	D3 ag	DRD3 antagonist	ClpP mod
Cc1cc(OC(=O)c2ccc(S(=O)(=O)N3CCOCC3)cc2)c([N+](=O)[O-])c(=O)[nH]1	i	i	i	i	i	nt
N[C@@]1(C(=O)O)CN[C@@H](C(=O)O)C1	i	i	nt	nt	nt	nt
O=S(=O)(NCC(c1cccnc1)N1CCN(Cc2ccccc2)CC1)c1cc(F)ccc1F (configuration not stated)	i	?	i	i	i	i
CCOc1ccccc1NC(=O)C(CC)Sc1nc2ccncc2[nH]1 (configuration not stated)	16µM	?	i	i	i	i
C[C@@H]1CN([C@H](C)CO)C(=O)CCCn2cc(nn2)CO[C@H]1CN(C)S(=O)(=O)c1ccccc1F	i	i	i	i	i	i
O=C1COc2ccc(C(=O)CSc3nnc(Cc4cccs4)n3-c3ccccc3)cc2N1	9.2µM	?	i	i	i	i
CC(=O)NCCNC(=O)c1cnn(-c2nccc(-c3cc(C)sc3C)n2)c1C	i	?	nt	nt	nt	nt
COCCOC(=O)C1=C(C)NC(=O)N(C(C)=O)C1c1ccc(Cl)cc1 (configuration not stated)	i	i	i	i	-102	i
O=C(NC(=S)Nc1ccc(N2CCOCC2)cc1)c1cccc([N+](=O)[O-])c1	i	i	i	i	i	i
O=C(N[C@H]1CCC(=O)N([C@H](CSc2ccc(Br)cc2)Cc2ccccc2)CC1)OCc1ccccc1	18µM	?	i	i	i	i
O=C(CCC1CCN(C(=O)c2cc(C(F)(F)F)ccc2Cl)CC1)NC1CC1	i	i	i	i	i	i
CC(C)(C)C1CCC(OCC(O)CN2CCN(c3ccccc3)CC2)CC1 (configuration not stated)	?	?	i	59	i	?
Cc1cccc(Nc2nc(N)nc(CN3CCN(c4ccc(F)cc4)CC3)n2)c1	16.4µM	18.4µM	?	i	i	i
Cc1ccc(-c2noc(CCC(=O)Nc3cccc(C#N)c3)n2)cc1	18.4µM	?	i	i	i	i
Cc1coc2c(C)c3oc(=O)c(CCC(=O)N4CCCCC4)c(C)c3cc12	16µM	13µM	nt	i	nt	?
O=C(CCC1CCCN(C(=O)c2ccco2)C1)NCc1ccccc1F (configuration not stated)	?	18µM	i	i	i	i
CCn1ccnc1CN(C)Cc1cn(-c2cccc(C)c2)nc1-c1cccc(F)c1	?	16µM	-62	i	i	i
Cc1occc1C(=O)N/N=C/C(Br)=C\c1ccccc1	12µM	18µM	?	i	i	nt
O=C1N(C2CCCC2)C[C@@H]2C[C@@H](c3cn[nH]c3-c3ccc(Cl)cc3)N3CCC[C@@]123	?	?	-64	i	i	nt
O=C(Nc1cc(C(F)(F)F)ccc1Cl)c1cc(S(=O)(=O)NCc2ccccc2)ccc1F	?	?	nt	i	nt	i
Cc1cc(C)c(NC(=O)C(C)n2c(=O)cc(-c3ccccc3)c3c(C)nn(C)c32)c(C)c1 (configuration not stated)	i	i	nt	i	nt	i
COc1cccc(-c2cnc(C(O)c3ccc(C)cc3C)[nH]2)c1 (configuration not stated)	?	?	i	i	i	i
NS(=O)(=O)c1ccc(NC(=O)CCC(=O)O)cc1	i	i	nt	i	nt	nt
COc1ccc(NC(=O)CCS(=O)(=O)c2ccccc2)c(OC)c1	i	i	i	i	i	i
